Rows were chosen to be rich in hits. Some 11% of all compounds tested hit in one or more screens of this group.
AmpC inh detg: inhibitors of E. coli AmpC beta-lactamase with detergent. P00811. AmpC hydrolysis of nitrocefin, absorbance 480 nm, 0.01% Triton. Potency, µM (series often up to 114 µM), for inactives: at the highest dose activity change, negative = inhibition, usual class: inhibitors. 370,000 compounds, 0.041% hits;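 also: 0% = no-compound wells and -100% = no-enzyme wells; nearly all actives have a fitted effect of over 25% in size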
Target sequence (P00811 whole entry, looked up): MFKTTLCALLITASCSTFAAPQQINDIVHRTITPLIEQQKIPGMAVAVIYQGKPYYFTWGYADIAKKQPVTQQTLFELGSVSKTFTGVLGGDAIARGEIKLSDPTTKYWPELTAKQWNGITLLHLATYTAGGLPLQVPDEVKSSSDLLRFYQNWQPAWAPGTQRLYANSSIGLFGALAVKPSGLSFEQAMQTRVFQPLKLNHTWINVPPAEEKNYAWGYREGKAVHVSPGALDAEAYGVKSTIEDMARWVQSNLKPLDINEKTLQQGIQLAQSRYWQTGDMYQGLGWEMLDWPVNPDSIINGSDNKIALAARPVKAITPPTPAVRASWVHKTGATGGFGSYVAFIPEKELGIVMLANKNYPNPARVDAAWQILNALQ
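20 mM phosphate pH 7.0 + 0.01% (detergent screen) or 0.0001% Triton X-100; 5.3 nM AmpC reagent; cpd preinc 15 min RT; nitrocefin (800 uM stock) to start; A480 q20 s × 4 min; Activity was normalised to no-enzyme and no-compound control wells.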
Pf growth 96h: P. falciparum growth inhibition at 96 hours; 320,000 compounds, 6.9% hits; P. falciparum luciferase reporter growth, 96 h; Potency, µM (series often up to 28.7 µM), without a hit: top-dose activity change, negative = inhibition, actives largely listed as inhibitors
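Compounds incubated with erythrocytes infected by luciferase-expressing P. falciparum (2% hematocrit, 0.05% parasitemia final) for 96 hours, 37 C in 5% CO2. Growth inhibition scored as decreased luciferase luminescence.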
HCV inh: blocks hepatitis C virus. Huh7.5.1 HCVcc-Cre infection, luciferase reporter, 44 h. Potency, µM (top dose mostly 41.8 µM), for inactives: at the highest dose activity change, negative = inhibition, usual class: inhibitors. 340,000 compounds, 3.4% hits. AID 651820
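Compounds are dispensed onto cells plated 4 h earlier at 1,000 per well, with HCVcc-Cre virus (about 0.5 moi) added next. Following 44 h of culture, luminescent signal is measured for 15 sec after 15 min with substrate at room temperature.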
Pf growth 48h: P. falciparum growth inhibition at 48 hours (one generation); P. falciparum luciferase growth in erythrocytes, 48 h; Potency, µM (titrated, usually from 28.7 µM), for the others: at the highest dose activity change, negative = inhibition, usual class: inhibitors; 310,000 compounds, 5.9% hits; AID 504832
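Parasite viability was followed by luminescence of a genomically integrated firefly luciferase. Cultures held 0.1% parasitemia at 2% hematocrit (final), incubated under 5% CO2 at 37 C.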
AmpC inh no detg: inhibitors of E. coli AmpC beta-lactamase without detergent. P00811. AmpC nitrocefin hydrolysis, absorbance 480 nm, 0.0001% Triton. Potency, µM (series often up to 57.1 µM), inactives show at the highest dose activity change, negative = inhibition, usual class: inhibitors. 330,000 compounds, 0.52% hits;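 also: plate controls were no compound for no effect and no enzyme for full effect; nearly all actives have a fitted effect of over 20% in size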
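AmpC (5.3 nM in the dispensed reagent) in 20 mM phosphate pH 7.0 with 0.01% (detergent screen) or 0.0001% Triton X-100 was preincubated with compounds for 15 min at room temperature. Nitrocefin was then added from an 800 uM solution, and hydrolysis was followed at 480 nm.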
AMA1 RON2 block: AMA1-RON2 (P. falciparum) interaction inhibition | AlphaScreen AMA1-biotinylated RON2 peptide binding | Potency, µM (top dose mostly 58.2 µM), for inactives: at the top dose activity change, negative = inhibition, actives largely listed as inhibitors | 360,000 compounds, 0.2% hits | AID 720542;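 also: 0% = vehicle wells and -100% = peptide control; nearly all actives have a fitted effect of over 45% in size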
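AMA1 (3D7) with his tag at 25 nM final met compounds first, then biotinylated RON2 peptide at 25 nM; detection used donor plus acceptor beads, 10 µg/mL apiece, read by AlphaScreen after 30 min at room temperature.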
* marks the source's active call; other numbers are inactive results; ? = inconclusive; / = no result given. Calls follow the shape of the dose curve; as a rule, active = well fitted curve in the direction sought with a large enough effect; inconclusive = small, poorly fitted or top-dose-only effect, or another doubt; inactive = no such curve, though single readings can be large; an effect the other way counts as inactive or inconclusive. Unless noted, % is scaled to controls: 0 for no effect and ±100 for the full control effect; potency is read from the fitted curve at half-maximal effect.

SMILES | AmpC inh detg | Pf growth 96h | HCV inh | Pf growth 48h | AmpC inh no detg | AMA1 RON2 block
CCOC(=O)c1c(NC(=O)CCCOc2ccc(C(C)(C)C)cc2)sc2c1CCCC2 | 0% | / | / | / | / | /
CCN1CCN(c2cc(C)c3cc(NC(=O)c4ccc(C)c(C)c4)ccc3n2)CC1 | -4% | ? | ? | 2.1µM* | -4% | 3%
COc1cc2c(cc1OC)C(Cc1ccccc1[N+](=O)[O-])=NCC2 | / | / | -9% | / | / | -19%
CCCn1c(=N)c(C(=O)NCc2cccnc2)cc2c(=O)n3ccccc3nc21 | 10% | / | / | / | / | /
COc1ccc(S(=O)(=O)N2CCN(c3cc(-c4ccccc4)nc4ncnn34)CC2)cc1 | -1% | 24% | 10µM* | -18% | -10% | 2%
COc1ccc(CN(C)C(C)C(=O)Nc2ccc([N+](=O)[O-])cc2Cl)cc1OC (centres undefined) | -10% | 12µM* | ? | ? | 13% | ?
COc1cc(-c2ccno2)ccc1S(=O)(=O)N1CCN(c2cccc(Cl)c2)CC1 | 12% | / | / | / | / | /
CC(C)CCN(C)C1CCN(S(=O)(=O)c2ccc(F)cc2)CC1 | -12% | -11% | -3% | 6% | 10µM* | -1%
N#Cc1ccccc1NC(=O)C(=O)NCC(c1cccnc1)N1CCc2ccccc21 (centres undefined) | 15% | / | / | / | / | /
CC(C)c1nnc(-c2ccc(Cl)cc2)c(N(C)C)n1 | -9% | 9.3µM* | 25% | ? | -21% | 1%
CCCN(CCC)C(=O)Cn1c(=O)n(-c2cccc(C)c2)c(=O)c2c1c1cc(OC)ccc1n2C | 0% | / | / | / | / | /
Cc1cccc(-c2nc(C#N)c(N3CCCCCC3)o2)c1 | ? | / | 25µM* | 11% | -9% | ?
CCOc1ccccc1CN1CCN(CC2=Cc3cc(OC)ccc3OC2)CC1CCO (centres undefined) | -1% | ? | ? | 9.3µM* | 130% | -8%
COc1cccc2c(=O)n(CC(=O)N3CCCc4ccccc43)ccc12 | ? | ? | -4% | / | 1% | -3%
O=C(CCl)Nc1cccc(S(=O)(=O)N2CCCCCC2)c1 | 0% | 5.2µM* | ? | 6.6µM* | -24% | -22%
COc1ccc(CC(CC(=O)O)C(=O)Nc2ccc(OC)cc2)cc1 (centres undefined) | -1% | ? | 12% | 3% | -8% | 8%
CC(=O)c1cccc(NC(=O)C(Cc2ccccc2)NS(=O)(=O)c2ccc(Br)s2)c1 (centres undefined) | 6% | / | / | / | / | /
COCCN(C(=S)Nc1ccc(OC)c(Cl)c1)C1CCN(C(C)C)CC1 | 5% | ? | ? | 10% | -22% | -7%
Cc1nn(Cc2ccc(Cl)cc2)c(C)c1NC(=O)CSc1nc2c(c(C(F)(F)F)n1)CCc1ccccc1-2 | -5% | 4.7µM* | / | ? | -5% | -4%
O=C(Nc1cc2c(cc1C(=O)c1ccc(Br)cc1)OCCO2)c1ccc(Cl)cc1 | 18% | / | / | / | / | /
Cc1ccc(CNC(=O)c2c[nH]c3ccc(S(=O)(=O)Nc4ccc(C(C)C)cc4)cc3c2=O)cc1 | 17% | / | / | / | / | /
Cc1ccc(N(C(=O)c2snc(C(N)=O)c2N)C(C(=O)NC2CCCC2)c2ccc(C)o2)cc1 (centres undefined) | -3% | ? | ? | 10µM* | 37% | 4%
COc1cccc(OCc2cc(=O)n3c(-c4ccccc4)csc3n2)c1 | -1% | / | / | / | / | /
